In PubChem BioAssay:
Calls of active or inactive are those of the source.

How the values were obtained:
[1] = binders of probe aFSTL3 on microarray, primary screen, stem cell growth factor project, biochemical, small-molecule microarray, fluorescence 635/667 (AID 1064); settings: higher = more signal;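 also: measures binding of the biotinylated anti-FSTL3 antibody to printed compounds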
[2] = binders from COS7 lysate, DM2A8 probe, primary screen, torsin A project, cell lysate, small-molecule microarray, fluorescence 635/667 (AID 1065); settings: higher = more signal, COS7 lysate expressing mutant human TOR1A
[3] = binders of probe aFGF2 on microarray, primary screen, stem cell growth factor project, biochemical, small-molecule microarray, fluorescence 635/667 (AID 1067); settings: higher = more signal;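 also: measures binding of biotinylated aFGF2 protein to printed compounds on slides; z-score merges feature fluorescence and signal-to-noise across triplicate slides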
[4] = binders of probe aFGF10 on microarray, primary screen, stem cell growth factor project, biochemical, small-molecule microarray, fluorescence 635/667 (AID 1071); settings: higher = more signal;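 also: score merges 667 nm spot intensity and signal to noise from triplicate slides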
[5] = target: Neurogenic locus notch homolog protein 2 (Homo sapiens) (UniProt Q04721); experiment: Notch2 binders on small-molecule microarrays, primary screen, biochemical, small-molecule microarray, 635 nm fluorescence, stem cell growth factors (AID 1073); settings: Notch2 binding, higher = more signal
[6] = target: Pro-neuregulin-1, membrane-bound isoform (Homo sapiens) (UniProt Q02297); experiment: NRG1 binders on small-molecule microarrays, primary screen, psychiatric disease protein project, biochemical, small-molecule microarray, fluorescence 635/667 (AID 1075); settings: NRG1 binding, 635 nm fluorescence, higher = more signal;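 also: score combines 667 nm spot fluorescence with signal to noise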
[7] = tested on: Neuregulin-1 EGF-like domain; experiment: binders of neuregulin-1 EGF-like domain, primary screen, biochemical, small-molecule microarray, 635 nm fluorescence (AID 1081); settings: small-molecule microarray binding, higher = more signal;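 also: binding of the protein to compounds printed on small-molecule microarray slides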
[8] = FRG1 promoter luciferase signal modulators, primary screen, FRG1 inhibition for FSHD, cell-based, C2C12 myotubes, firefly/Renilla luciferase, luminescence (AID 1084); settings: higher = more signal, called active from +8 up or from −8 down
[9] = binders of probe aFST on microarray, primary screen, stem cell growth factor project, biochemical, small-molecule microarray, fluorescence 635/667 (AID 1086); settings: higher = more signal;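 also: score merges 667 nm fluorescence with signal-to-noise of each printed compound spot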
[10] = binders of probe aHhip on microarray, primary screen, stem cell growth factor project, biochemical, small-molecule microarray, fluorescence 635/667 (AID 1087); settings: higher = more signal;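 also: score merges spot fluorescence at 667nm with spot signal to noise ratio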
[11] = tested on: PRMT1 (protein arginine N-methyltransferase 1); experiment: PRMT1 binders on small-molecule microarrays, primary screen, biochemical, small-molecule microarray, 635 nm fluorescence (AID 1088); settings: small-molecule microarray binding, higher = more signal;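 also: binding of Prmt1 protein to compounds spotted on small-molecule microarray slides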
[12] = yeast growth modulation, basal conditions, primary screen, YJM789 clinical isolate, OD600, 24 h (AID 1089);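 also: growth of clinical yeast isolate S. cerevisiae YJM 789 seeded 1000 cells per well; test concentration not given here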; settings: S. cerevisiae YJM789 growth, higher = more signal, called active from +8 up or from −8 down
[13] = fission yeast growth modulation, primary screen, strain 972, OD600, 24 h, no modulator (AID 1090);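 also: basal condition with compound alone and no growth modifier present; test concentration not given here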; settings: S. pombe 972 growth, higher = more signal, called active from +8 up or from −8 down
[14] = S. cerevisiae growth modulation with rapamycin, primary screen, strain BY4716, OD600, 96 h (AID 1091); settings: higher = more signal, called active from +8 up or from −8 down; also: test concentration not given here
[15] = target: Torsin-1A-interacting protein 2 (Homo sapiens) (UniProt Q8NFQ8); experiment: LULL1 binders on small-molecule microarray, primary screen, cell lysate, human LULL1 lysate, 635/667 nm fluorescence (AID 1092); settings: hLULL1 lysate binding, 635 nm fluorescence, higher = more signal;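 also: probe is lysate of COS7 cells overexpressing human LULL1; score merges per-feature 667 nm fluorescence with signal-to-noise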
[16] = E. coli growth modulation, two-sided OD650, primary screen, E. coli filamentation project, strain DRC41, 24 h (AID 1093); settings: OD650, 24 h, higher = more signal, called active from +8 up or from −8 down;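 also: MC1000 strain lacking acrAB efflux and sulA so SOS filamentation is blocked; test concentration not given here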
[17] = small-molecule microarray binders of probe aLefty2, primary screen, biochemical, biotinylated probe, 635/667 nm fluorescence (AID 1094); settings: higher = more signal;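 also: score merges spot fluorescence near 667 nm with spot signal-to-noise ratio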
[18] = tested on: Noggin (protein binding on small-molecule microarray); experiment: Noggin binders on small-molecule microarray, primary screen, biochemical, 635/667 nm fluorescence (AID 1095); settings: 635 nm fluorescence, higher = more signal;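 also: score merges 667 nm feature fluorescence with signal to noise over triplicate slides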
[19] = target: Neurogenic locus notch homolog protein 3 (Homo sapiens) (UniProt Q9UM47); experiment: NOTCH3 binders on small-molecule microarray, primary screen, biochemical, 635/667 nm fluorescence (AID 1096); settings: NOTCH3 binding, 635 nm fluorescence, higher = more signal
[20] = small-molecule microarray binders of probe aEGFR, primary screen, biochemical, biotinylated probe, 635/667 nm fluorescence (AID 1097); settings: higher = more signal;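 also: probe is a biotinylated anti-EGFR antibody binding compounds printed on slides; score combines fluorescence near 667 nm and signal to noise of each spot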

Sequence of Torsin-1A-interacting protein 2 (Homo sapiens) (Q8NFQ8 whole entry, looked up): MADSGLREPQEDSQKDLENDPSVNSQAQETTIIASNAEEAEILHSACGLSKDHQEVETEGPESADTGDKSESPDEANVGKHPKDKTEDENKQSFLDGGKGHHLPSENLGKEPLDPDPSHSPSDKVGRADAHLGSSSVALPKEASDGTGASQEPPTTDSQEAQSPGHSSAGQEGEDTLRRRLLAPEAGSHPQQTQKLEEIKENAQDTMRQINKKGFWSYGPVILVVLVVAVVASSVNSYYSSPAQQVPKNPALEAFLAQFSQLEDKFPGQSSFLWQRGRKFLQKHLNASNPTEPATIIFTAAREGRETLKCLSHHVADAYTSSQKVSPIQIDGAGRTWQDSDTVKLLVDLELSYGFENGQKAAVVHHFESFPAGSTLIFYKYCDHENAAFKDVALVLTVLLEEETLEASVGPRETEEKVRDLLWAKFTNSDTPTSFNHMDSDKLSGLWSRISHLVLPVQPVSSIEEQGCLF
Sequence of Neurogenic locus notch homolog protein 3 (Homo sapiens) (Q9UM47 whole entry, looked up): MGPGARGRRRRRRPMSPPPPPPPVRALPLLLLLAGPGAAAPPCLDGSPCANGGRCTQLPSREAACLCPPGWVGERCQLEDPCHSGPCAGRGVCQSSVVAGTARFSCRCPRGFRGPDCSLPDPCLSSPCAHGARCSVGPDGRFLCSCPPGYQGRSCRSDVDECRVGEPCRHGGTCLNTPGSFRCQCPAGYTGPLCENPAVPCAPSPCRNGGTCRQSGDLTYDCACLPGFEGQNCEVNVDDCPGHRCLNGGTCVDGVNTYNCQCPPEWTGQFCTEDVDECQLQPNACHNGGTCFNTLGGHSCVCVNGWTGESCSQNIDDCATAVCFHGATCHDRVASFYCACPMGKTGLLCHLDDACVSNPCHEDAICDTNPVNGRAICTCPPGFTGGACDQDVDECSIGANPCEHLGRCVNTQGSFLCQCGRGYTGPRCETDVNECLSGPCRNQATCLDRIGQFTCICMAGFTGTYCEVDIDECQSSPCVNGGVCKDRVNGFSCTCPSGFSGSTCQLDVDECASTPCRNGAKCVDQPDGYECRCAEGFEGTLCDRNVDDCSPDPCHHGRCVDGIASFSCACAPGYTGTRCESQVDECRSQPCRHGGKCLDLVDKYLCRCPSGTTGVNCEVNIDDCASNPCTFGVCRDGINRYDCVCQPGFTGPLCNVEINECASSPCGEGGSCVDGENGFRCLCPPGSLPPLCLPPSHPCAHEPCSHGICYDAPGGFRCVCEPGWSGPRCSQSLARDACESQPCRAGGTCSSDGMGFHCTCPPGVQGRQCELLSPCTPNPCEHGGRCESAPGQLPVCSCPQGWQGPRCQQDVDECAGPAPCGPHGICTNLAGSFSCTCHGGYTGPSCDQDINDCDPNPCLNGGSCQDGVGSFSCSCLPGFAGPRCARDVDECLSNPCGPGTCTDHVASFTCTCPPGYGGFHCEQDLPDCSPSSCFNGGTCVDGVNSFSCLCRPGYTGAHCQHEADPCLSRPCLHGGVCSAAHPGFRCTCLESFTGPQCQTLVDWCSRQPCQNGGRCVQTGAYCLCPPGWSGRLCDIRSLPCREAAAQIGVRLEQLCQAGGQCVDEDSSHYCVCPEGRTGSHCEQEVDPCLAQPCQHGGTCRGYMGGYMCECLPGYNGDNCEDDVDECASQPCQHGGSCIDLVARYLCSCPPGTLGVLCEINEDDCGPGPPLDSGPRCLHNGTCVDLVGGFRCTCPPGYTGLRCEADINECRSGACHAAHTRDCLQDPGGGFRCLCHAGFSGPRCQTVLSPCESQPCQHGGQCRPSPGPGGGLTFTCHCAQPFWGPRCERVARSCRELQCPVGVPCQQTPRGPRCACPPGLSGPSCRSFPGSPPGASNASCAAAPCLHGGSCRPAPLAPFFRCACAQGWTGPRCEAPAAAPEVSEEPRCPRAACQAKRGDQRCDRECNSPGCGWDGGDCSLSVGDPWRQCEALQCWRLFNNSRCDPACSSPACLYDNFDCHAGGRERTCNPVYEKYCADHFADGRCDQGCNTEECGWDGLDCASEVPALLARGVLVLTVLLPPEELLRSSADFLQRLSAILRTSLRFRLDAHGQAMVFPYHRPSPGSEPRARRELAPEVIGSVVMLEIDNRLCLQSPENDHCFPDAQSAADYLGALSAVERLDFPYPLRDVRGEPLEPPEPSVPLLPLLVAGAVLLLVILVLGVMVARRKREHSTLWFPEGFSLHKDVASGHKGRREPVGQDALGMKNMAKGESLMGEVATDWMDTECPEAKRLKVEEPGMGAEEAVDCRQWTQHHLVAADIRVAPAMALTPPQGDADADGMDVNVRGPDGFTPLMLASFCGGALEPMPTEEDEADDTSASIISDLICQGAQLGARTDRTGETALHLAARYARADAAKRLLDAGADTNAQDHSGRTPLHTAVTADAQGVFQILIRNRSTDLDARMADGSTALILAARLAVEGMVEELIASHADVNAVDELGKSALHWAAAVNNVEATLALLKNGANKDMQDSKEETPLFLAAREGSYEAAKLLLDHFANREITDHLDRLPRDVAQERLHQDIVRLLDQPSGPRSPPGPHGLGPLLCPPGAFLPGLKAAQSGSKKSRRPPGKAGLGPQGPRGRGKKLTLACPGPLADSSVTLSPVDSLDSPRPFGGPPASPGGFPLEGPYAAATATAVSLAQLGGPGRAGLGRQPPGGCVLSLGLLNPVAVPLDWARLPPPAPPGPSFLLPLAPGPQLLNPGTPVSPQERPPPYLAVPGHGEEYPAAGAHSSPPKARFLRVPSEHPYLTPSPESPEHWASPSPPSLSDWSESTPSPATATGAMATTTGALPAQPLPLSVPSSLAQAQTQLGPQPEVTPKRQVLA
Sequence of Pro-neuregulin-1, membrane-bound isoform (Homo sapiens) (Q02297 whole entry, looked up, the tested form may be a part, canonical isoform): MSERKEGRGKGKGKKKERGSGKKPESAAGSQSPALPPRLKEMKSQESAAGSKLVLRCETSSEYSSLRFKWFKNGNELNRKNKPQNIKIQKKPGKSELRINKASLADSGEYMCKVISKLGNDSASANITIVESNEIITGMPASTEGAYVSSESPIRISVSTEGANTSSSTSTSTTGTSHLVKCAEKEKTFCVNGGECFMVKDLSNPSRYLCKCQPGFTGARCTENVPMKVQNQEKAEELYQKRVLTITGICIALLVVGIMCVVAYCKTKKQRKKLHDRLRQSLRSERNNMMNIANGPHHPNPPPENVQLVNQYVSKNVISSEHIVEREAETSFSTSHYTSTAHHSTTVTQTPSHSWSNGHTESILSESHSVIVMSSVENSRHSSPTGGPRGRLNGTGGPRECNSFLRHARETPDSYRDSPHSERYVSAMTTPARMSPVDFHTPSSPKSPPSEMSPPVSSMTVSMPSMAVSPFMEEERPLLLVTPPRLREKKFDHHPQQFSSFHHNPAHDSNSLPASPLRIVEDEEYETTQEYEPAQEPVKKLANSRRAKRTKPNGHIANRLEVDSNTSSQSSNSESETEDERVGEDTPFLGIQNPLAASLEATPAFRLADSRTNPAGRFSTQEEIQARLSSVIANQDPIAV

Structure (SMILES)	composite z-score [1]	composite z-score [2]	composite z-score [3]	composite z-score [4]	composite z-score [5]	composite z-score [6]	composite z-score [7]	z-score [8]	composite z-score [9]	composite z-score [10]	composite z-score [11]	z-score [12]	z-score [13]	z-score [14]	composite z-score [15]	z-score [16]	composite z-score [17]	composite z-score [18]	composite z-score [19]	composite z-score [20]
C=C1C(=O)C=C2CN(C(=O)c3ccccc3)[C@@](Cc3ccc(OC)cc3)(C(=O)OC)[C@@H]12	0.53	0.442	0.369	1.01	1.72	2.09	1.29	2.08 (inactive)	0.924	0.212	1.54	0.573 (inactive)	1.85 (inactive)	10.3 (active)	3.85	-0.656 (inactive)	0.68	0.232	1.01	0.146
COC(=O)[C@H](Cc1ccccc1)N1CC2=CCCC=C[C@@H]2[C@H]1[C@H](O)Cc1ccccc1	-0.22	0.0803	-0.103	0.311	-0.0146	0.112	0.667	0.569 (inactive)	0.0599	-0.0427	0.438	-1.09 (inactive)	-2.01 (inactive)	-0.172 (inactive)	0.626	-0.496 (inactive)	-0.0632	1.15	0.215	-0.111
C=C(CCCC)/C(=C/C[C@H](OC(C)=O)c1cccc(OCCO)c1)c1cnc2ccccc2c1	0.243	-0.194	-0.116	0.0835	0.16	-0.0759	0.244	-0.45 (inactive)	-0.381	-0.0994	0.12	1.94 (inactive)	0.924 (inactive)	1.32 (inactive)	-0.0488	0.442 (inactive)	-0.116	-0.271	0.0799	-0.169
CO[C@H]1O[C@H](CO)[C@@H](OC(=O)Nc2ccccc2)[C@H](OC(=O)Nc2ccccc2)[C@H]1OC(=O)Nc1ccccc1	-0.114	0.0396	0.118	1.17	0.971	0.888	1.34	0.921 (inactive)	0.0643	-0.0296	1.43	1.55 (inactive)	0.759 (inactive)	0.997 (inactive)	3.49	0.758 (inactive)	-0.134	0.772	0.814	-0.0978
COCCn1c(C(=O)N(C)C)cc2c1C[C@H]1CN(C(=O)c3ccccc3)[C@@](Cc3ccc(OC)cc3)(C(=O)OC)[C@@H]21	0.609	-0.478	-0.19	0.34	1.64	1.54	1.27	1.54 (inactive)	1.32	0.0053	-0.325	1.15 (inactive)	1.82 (inactive)	2.03 (inactive)	3.31	-0.332 (inactive)	0.43	-0.465	1.1	0.0634
C=C(CCCC)/C(=C/C[C@H](OC(=O)c1ccncc1)c1cccc(OCCO)c1)c1cnc2ccccc2c1	-0.279	0.824	0.0437	0.595	0.974	1.56	1.04	0.996 (inactive)	0.346	-0.0491	1.53	-0.664 (inactive)	-0.968 (inactive)	8.23 (active)	2.52	-0.268 (inactive)	-0.121	0.869	1.13	-0.065
